# Experimental data taken from PubChem BioAssay AID1814 (Broad Institute, 2009).
# Hit rate of the full screen: of about 300,000 compounds, about 22,000 (7.3%) were called active. Another 2% or so got no clear call; they are omitted. No stated cut-off is given here; in the data, active means activity score below about -60%; inconclusive means mostly about -28% to -61%; inactive means positive scores. Shown is part of a subset that was picked to be rich in actives.
# Test: Activators working through SNCA 5'UTR binding (MLPCN) (AID 1814)
# Details: alpha-synuclein 5'UTR reporter, activators screen; hits give low values; tested at 7.5 µM
row,Structure (SMILES),activity score
1,Cc1ccn2cc(-c3nonc3C)cc2c1,-128% (active)
2,COc1cccc(NC(=S)NCc2ccccn2)c1,-101% (active)
3,Cc1cc(Cl)nc(NC(=O)Nc2cccc(Cl)c2)n1,-64.7% (active)
4,Cc1cc(Cl)ccc1OCc1nc(-c2ccncc2)no1,-162% (active)
5,COC(=O)c1ccc2c(C(C)(C)O)c(C(C)(C)O)[nH]c2c1,-87.7% (active)
6,N#Cc1c(NC(=O)C2CCCO2)sc2c1CCCCC2 (configuration not stated),-161% (active)
7,CSc1cccc(NC(=S)N(C(C)C)C(C)c2ccccn2)c1 (configuration not stated),-66.1% (active)
8,CCOc1ccc(NC(=O)CCNC(=O)c2ccc(Br)cc2)cc1,-69.9% (active)
9,S=C(NCc1ccco1)Nc1ccc2c(c1)OCCO2,-105% (active)
10,NS(=O)(=O)c1ccc(N=Nc2c(O)[nH]c3ccc(Br)cc23)cc1,-119% (active)
11,Cc1ccc(N2C(=O)S/C(=C/c3cn(C)c4ccccc34)C2=O)cc1,-177% (active)
12,O=C(Cc1ccccc1)NCc1ccc(F)cc1,-66.4% (active)
13,Cc1ccccc1-c1n[nH]c(=S)n1/N=C/c1ccc(-c2ccccc2Br)o1,57.9% (inactive)
14,COc1cc(/C=C(\C#N)c2nc3c(s2)CC(C)CC3)ccc1O (configuration not stated),-208% (active)
15,Cc1cccn2c(=O)c(C=O)c(Nc3ccc(S(N)(=O)=O)cc3)nc12,-500% (active)
16,COC(=O)c1ccc(Sc2ccc(F)cc2)c(N)c1,-107% (active)
17,Cc1nonc1NC(=O)c1oc2ccccc2c1C,-127% (active)
18,CC(=O)c1ccc(NC(=O)CCc2nnc3ccc(NCc4ccco4)nn23)cc1,-95.3% (active)
19,COc1ccccc1OCC(=O)O/N=C(\N)c1ccccn1,-121% (active)
20,Cc1sc2ncnc(N3CCC(C(=O)Nc4nc5ccc(Cl)cc5s4)CC3)c2c1C,-183% (active)
21,COc1ccc2c(c1)CCc1cn3ncc(C#N)c3nc1-2,68.1% (inactive)
22,Cc1[nH]n(C(N)=S)c(=O)c1N=Nc1ccc(Cl)cc1Cl,-112% (active)
23,CC1CCC(NC(=O)c2ccc(N3CCCC3=O)cc2)CC1 (configuration not stated),-64.3% (active)
24,CNc1nc2c(C)cccn2c(=O)c1C=Nc1ccc(OC)cc1,-108% (active)
25,CCOC(=O)c1cnc(-n2nc(C)cc2C)nc1NNc1cc(C)nc(-c2ccccc2)n1,105% (inactive)
26,CCCCCC(=O)Nc1ccc2oc(-c3ccncc3)nc2c1,-80.2% (active)

row,Structure (SMILES),activity score
1,O=C(/C=C/c1ccc(Cl)cc1)Nc1ccc(Br)cn1,-62.5% (active)
2,COc1ccccc1-c1nnc(NC(=O)c2ccc3ncsc3c2)o1,-132% (active)
3,CCc1ccccc1NC(=O)c1cc(-c2ccc3c(c2)OCO3)on1,-145% (active)
4,Cc1ccc(NC(=O)OCc2cncs2)cc1,-112% (active)
5,COc1ccc(NC(=O)Nc2cccc3cccnc23)cc1,-211% (active)
6,COc1cccc2[nH]c(C(=O)NCCc3ccccc3)cc12,-162% (active)
7,Cc1cc(O)c(NC(=O)c2ccc(C)c([N+](=O)[O-])c2)cc1C,-110% (active)
8,CCc1ccc2nc3sc(C(=O)Nc4nnc(CC)s4)c(N)c3cc2c1,-71.1% (active)
9,CCOC(=O)c1sc(-c2cccc([N+](=O)[O-])c2)cc1N,-129% (active)
10,CC1CCC(NC(=O)CNC(=O)c2ccc3ccccc3c2)CC1 (configuration not stated),-74% (active)
11,CCOC(OCC)c1ccc(/C=C\c2nccc(N)n2)cc1,-117% (active)
12,O=[N+]([O-])c1cccc(/C=N/Nc2ncc(Br)cn2)c1,-194% (active)
13,CC1CN/C(=C\C(=O)c2ccc(Br)cc2)C(=O)N1 (configuration not stated),62% (inactive)
14,Cc1cc(NC(=O)c2ccc(F)cc2)ccc1NC(=O)c1ccco1,-63.3% (active)
15,Cc1c(C(N)=O)sc2ncn(CCOc3ccccc3)c(=O)c12,-66.2% (active)
16,Cc1cc(=O)oc2cc(OCC3CC(c4ccccc4Cl)=NO3)ccc12 (configuration not stated),-132% (active)
17,Cc1ccc(C(=O)NC(=S)Nc2ccccc2C)cc1,-122% (active)
18,COC(=O)c1ccc(Nc2ncnc3sccc23)cc1,-125% (active)
19,CC(Cc1cccs1)NC(=O)c1cccc(Cl)c1 (configuration not stated),-95.5% (active)
20,O=C(NCCC1=CCCCC1)c1ccc(Cl)c([N+](=O)[O-])c1,-108% (active)
21,CCOC(=O)c1cnc(Nc2nc3ccccc3o2)nc1CSC(=S)N1CCCCC1,-133% (active)
22,C=CCN(CC=C)S(=O)(=O)c1ccc(C(=O)Nc2sc3c(c2C(N)=O)CCCCC3)cc1,-70.1% (active)
23,COc1ccc2c(Cl)c(C(=O)NCc3ccco3)sc2c1,-164% (active)
24,O=C(c1ccco1)N1CCN(C(=O)c2cc(-c3ccccc3F)no2)CC1,-156% (active)
25,COc1cc(CNc2ncn[nH]2)ccc1OCc1ccccc1C,-65.6% (active)
26,O=C1/C(=C/c2ccc3c(c2)OCO3)CCC/C1=C\c1ccc2c(c1)OCO2,-83.5% (active)

row,Structure (SMILES),activity score
1,CCn1ccnc1CN(C)Cc1nc(-c2ccc3c(c2)OCO3)no1,-80.6% (active)
2,Nc1nonc1-n1nnc(C(=O)N/N=C/c2cc(Br)ccc2O)c1CSC1=NCCS1,94.1% (inactive)
3,COC(=O)c1ccc(-n2cnc3ccccc32)nc1,-117% (active)
4,Oc1c(Cl)cc(Cl)c(Cl)c1Cc1c(O)c(Cl)cc(Cl)c1Cl,77.3% (inactive)
5,Fc1ccc(COc2ccc(-c3nnco3)cc2)cc1,-126% (active)
6,N/C(=N\OC(=O)Cc1ccc([N+](=O)[O-])cc1)c1ccccn1,-161% (active)
7,N#CC(=C1CCCC1)c1nc(-c2ccc(Cl)cc2)cs1,-189% (active)
8,CS(=O)(=O)N1CCc2cc(C(=O)Nc3ccccc3Br)ccc21,-124% (active)
9,CCn1c(=N)n(CC(=O)c2cccc(OC)c2)c2ccccc21,-124% (active)
10,Cc1nn2cc(-c3ccc(Cl)cc3)cnc2c1Br,-110% (active)
11,COc1ccc(C(=O)Nc2ccc(C3(C#N)CCCC3)cc2)cc1OC,-120% (active)
12,N#CC(=C1SC=CS1)c1nc(-c2ccccc2)cs1,-305% (active)
13,c1ccc(CCN2CN=C(Nc3nc4ccccc4o3)NC2)cc1,-174% (active)
14,Cc1cccc(Nc2nc(-c3ccccc3)cs2)n1,-106% (active)
15,O=C(NCCc1c[nH]c2ccccc12)c1cc2ccccc2oc1=O,-188% (active)
16,CC(C)c1ccc(NC(=O)Cn2ncc3ccccc32)cc1,-178% (active)
17,Cc1ccc(NC(=O)c2ccc(Oc3ncccn3)cc2)cc1,-124% (active)
18,COc1cccc(C(=O)Nc2nc3ccc(S(C)(=O)=O)cc3s2)c1,-102% (active)
19,COc1ccc(/C=C/C(=O)Nc2ccc(C34CC5CC(CC(O)(C5)C3)C4)cc2)cc1OC,76.5% (inactive)
20,Cc1cccc(-[n+]2c(-c3cccc(Br)c3)[nH]c3nc4ccccc4nc32)c1,73.9% (inactive)
21,CCNc1nc(-c2cc3ccccc3o2)cs1,-187% (active)
22,Cc1ccc(-n2ncc3c(Nc4cccc(C(=O)O)c4)ncnc32)cc1,-200% (active)
23,COc1ccc(NC(=O)c2ccc(OC)cc2)cc1,-63% (active)
24,O=C(c1cc(-c2ccccc2O)on1)N1CCCC1,-142% (active)
25,Cc1ccc(NC(=O)Nc2ccccc2)c(Br)c1,-192% (active)
